# GLA inh pH 4.5: alpha-galactosidase A (human) inhibition, pH 4.5. activity change, negative = inhibition, % at 105 µM. AID 1467. purified enzyme, 4-MU-alpha-Gal fluorescence, pH 4.5. 230,000 tested, under 10 active;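 note: 0% = full activity with enzyme and -100% = basal without enzyme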
# aGal spleen mod: inhibitors or activators of human alpha-galactosidase in spleen homogenate. P06280. AID 2107. human spleen homogenate, 4MU-alpha-Gal fluorescence, 40 min. 240,000 tested, 0.008% active. Potency, µM (doses to about 80 µM), for the others: at the top dose activity change, negative = inhibition, actives largely listed as inhibitors;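 note: potency is the fitted concentration of half-maximal effect; 0% = enzyme with vehicle and -100% = no enzyme basal signal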
#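 Human spleen homogenate (1 ug) as enzyme source, 4-methylumbelliferyl-alpha-D-galactopyranoside 1 mM final, citrate/phosphate pH 5.0 with 0.01% Tween-20. Compounds 40 min at 37C, NaOH/glycine stop; fluorescence Ex 365/Em 440, Hill-fit AC50.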
# ALOX12 inhib: 12-hLO (ALOX12) enzyme inhibition; P18054; purified 12-hLO, xylenol orange hydroperoxide absorbance; Potency, µM (highest dose often 57.1 µM), inactives show at the top dose activity change, negative = inhibition, usual class: inhibitors; 150,000 tested, 0.12% active; AID 1452; note: potency is the fitted concentration of half-maximal effect; nearly all actives have a fitted effect of over 55% in size
#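 150 nM 12hLO, 25 mM Hepes pH 7.0 + 0.01% Triton X-100; cpd preinc 15 min RT; 40 uM arachidonic acid, 30 min RT; Fe-XO 30 min; A573/A405 ratio as read-out.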
# HPGD block: inhibitors of human 15-hydroxyprostaglandin dehydrogenase (HPGD); purified HPGD, NADH fluorescence kinetic, PGE2 substrate; Potency, µM, without a hit: top-dose activity change, negative = inhibition, usual class: inhibitors; 150,000 tested, 4.3% active; active = well fitted inhibition curve with a large enough effect, not every such curve was filed as active; inconclusive = small, poorly fitted or top-dose-only effect, or another doubt; inactive = no such curve, though single readings can be large or run the other way; note: potency is the fitted concentration of half-maximal effect
#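 NADH formation kinetics: reaction with 30 uM PGE2 and 1 mM NAD+ (final), 20 nM enzyme, Tris-HCl pH 8 with Tween 20, after 15 min compound preincubation at room temperature. Fluorescence change, last versus first of five reads.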
# ALDH1A1 block: blocks purified human ALDH1A1 activity; P00352; Purified ALDH1A1, NADH fluorescence, propionaldehyde substrate; Potency, µM (top dose mostly 75.3 µM), inactives show at the highest dose activity, negative = inhibition, hits mostly inhibitors; 220,000 tested, 7.3% active; active = well fitted inhibition curve with a large enough effect, not every such curve was filed as active; inconclusive = small, poorly fitted or top-dose-only effect, or another doubt; inactive = no such curve, though single readings can be large or run the other way;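 note: potency is the fitted concentration of half-maximal effect; plate controls were no enzyme wells and a reference inhibitor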
# Target sequence (P00352 whole entry, looked up): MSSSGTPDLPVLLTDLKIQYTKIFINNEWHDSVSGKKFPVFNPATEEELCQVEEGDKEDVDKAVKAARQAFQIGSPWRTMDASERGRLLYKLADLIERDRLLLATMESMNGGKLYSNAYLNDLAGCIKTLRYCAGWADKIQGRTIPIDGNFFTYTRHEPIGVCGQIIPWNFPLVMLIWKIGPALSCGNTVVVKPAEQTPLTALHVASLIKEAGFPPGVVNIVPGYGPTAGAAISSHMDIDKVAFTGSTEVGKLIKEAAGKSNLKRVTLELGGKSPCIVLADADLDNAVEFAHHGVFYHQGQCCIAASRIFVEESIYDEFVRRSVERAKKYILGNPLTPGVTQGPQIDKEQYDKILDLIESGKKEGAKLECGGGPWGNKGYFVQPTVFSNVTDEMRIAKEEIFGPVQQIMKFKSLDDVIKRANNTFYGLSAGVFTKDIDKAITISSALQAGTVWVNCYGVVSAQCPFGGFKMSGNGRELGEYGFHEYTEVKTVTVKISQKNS
# PNC assembly inh: inhibitors of perinucleolar compartment assembly; PC3M PTB-GFP, PNC prevalence imaging, 16 h; stronger effect = lower value; 140,000 tested, 3.1% active; activity change (PNC), negative = inhibition, % at 10 µM;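 active = readout at or below -70, meaning at least 70% loss of cells showing the perinucleolar compartment, a nuclear body marking cancer cells; inconclusive = readout between -30 and a set limit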;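 note: plate controls were DMSO wells for no effect and camptothecin positive control wells for full effect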
#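 Compounds are pinned in duplicate onto adhered PC3M cells stably expressing GFP-tagged PTB and incubated 16 h at 37 C. Cells are then fixed, nuclei stained with Hoechst, and PNC-positive cells counted.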
# Active calls of the source: *; ? = inconclusive; · = no result shown; [ ] = remark or other dose. An excerpt weighted towards active compounds, which were near 10% of everything screened. Unless noted, calls come from the whole dose curve; as a rule, active = well fitted curve in the direction sought with a large enough effect; inconclusive = small, poorly fitted or top-dose-only effect, or another doubt; inactive = no such curve, though single readings can be large; an effect the other way counts as inactive or inconclusive. Unless noted, % is set by controls: 0 for no effect and ±100 for the full control effect.
SMILES,GLA inh pH 4.5,aGal spleen mod,ALOX12 inhib,HPGD block,ALDH1A1 block,PNC assembly inh
COc1ccc(N(CC(=O)NCCC2=CCCCC2)S(C)(=O)=O)cc1,-1,-3%,-1%,3%,?,29
CC1(C)CC(CCC(=O)NC(=S)Nc2ccccc2Cl)C(=O)O1 (stereo not given),-13,-2%,·,·,13µM*,·
COc1cc(/C=C2/C(=O)ON=C2c2ccccc2)ccc1O,-8,-9%,-5%,11µM*,?,29
Cc1cc(C)cc(C(=O)N(C)[C@H](Cc2ccc(-c3ccccc3)cc2)C(=O)N[C@@H](Cc2c[nH]c3ccccc23)C(=O)O)c1,-7,4%,-12%,6%,0%,·
CC(C)OC(=O)c1nnc(Cc2ccc(F)cc2)o1,0,-1%,1%,-22%,12%,-8
N#CC1=C2SCN(Cc3ccco3)CN2C(=O)CC1c1ccc(Cl)cc1 (stereo not given),-1,7%,?,11µM*,16µM*,-17
S=c1[nH]c2cc3c(cc2[nH]1)OCCO3,-3,-2%,·,·,·,·
COCCN(C(=O)Cc1cccs1)c1nnc(-c2cccnc2)s1,-1,6%,-1%,1%,?,-100*
O=C(NCCOCCOCCNC(=O)c1ccccc1)c1ccccc1,0,-3%,·,·,-11%,·
COC(=O)C1=C(C(=O)OC)[C@@H]2N(C)c3ccccc3[C@@]23C[C@@H](CO)N(C(=O)c2ccco2)C3=N1,5,0%[17.5 µM],0%[11.4 µM],5%,-2%[13.5 µM],·
O=C(CSc1nc2ccccc2c(=O)[nH]1)c1ccc(O)c(O)c1,-8,-13%,-29%,16µM*,?,?
CCOC(=O)C(CCc1ccccc1)NC(C)C(=O)N1Cc2cc(OC)c(OC)cc2CC1C(=O)O (stereo not given),·,-11%,·,·,·,·
CCn1nc(CC(=O)Nc2nnc(CC(=O)N3CCCCC3)s2)c2ccccc2c1=O,1,4%,-2%,22µM*,-7%,-28
Cc1c(N)cc[n+](CC(=O)c2ccccc2)c1C,3,5%,·,·,2%,·
S=c1[nH]nc(COc2ccccc2)n1/N=C/c1ccccn1,2,4%,2%,?,?,11
c1nc(N2CCC3(CC2)OCCO3)c2[nH]cnc2n1,-4,-9%,-1%,-5%,15%,-113*
Cc1cccc(OCc2nnc(SCC(=O)N3c4ccccc4CCc4ccccc43)o2)c1,-1,3%,·,·,·,·
O=C(CN1C(=O)C2C3CCC(C3)C2C1=O)OCC(=O)c1cccc([N+](=O)[O-])c1 (stereo not given),3,-6%,-1%,-10%,-15%,68
COc1cccc(-c2cc(C(=O)N3CCCCC3C)no2)c1 (stereo not given),1,-2%,-3%,16µM*,-13%,56
CC(C)(C)C(=O)NC1CCN(S(C)(=O)=O)CC1,-5,-6%,-4%,-9%,13%,-100*
CCOc1cc2c(cc1C=O)OC(C)C2 (stereo not given),3,-1%,·,·,25µM*,·
Cc1cc(NS(=O)(=O)c2ccc(NS(=O)(=O)c3ccc(CC(C)C)cc3)cc2)nc(C)n1,5,-11%,·,·,32µM*,·
COc1ccc2nc(Nc3nc(CSc4nnnn4-c4ccccc4)cc(=O)[nH]3)nc(C)c2c1,-8,3%,1%,-7%,?,21
Cc1ccc(Cn2nnc3c(=O)[nH]c(C4CCN(S(=O)(=O)c5cc(C)ccc5C)CC4)nc32)cc1,-31,2%,-9%,22µM*,-6%,44
COc1ccc(CCNC(=O)C2CC(=O)N(C3CCCCCCC3)C2)cc1OC (stereo not given),-3,6%,4%,-2%,?,11
SMILES,GLA inh pH 4.5,aGal spleen mod,ALOX12 inhib,HPGD block,ALDH1A1 block,PNC assembly inh
Cc1ccccc1OCCCC(=O)NCc1ccco1,4,-2%,-10%,25µM*,4%,15
C/C(=N\OCC(=O)Nc1ccccc1C(=O)O)c1cccs1,8,2%,·,·,?,·
CC[C@H](C)[C@H](NC(=O)[C@H](Cc1ccc(O)cc1)NC(=O)[C@@H]1CCCN1C(=O)[C@@H](NC(=O)[C@@H](N)CCCCN)[C@@H](C)CC)C(=O)N[C@@H](CC(C)C)C(=O)O,·,-5%,·,·,·,·
O=C(C1CC1)N(Cc1ccco1)c1nc(-c2ccccc2)cs1,-8,10%,-16%,-25%,6.3µM*,35
COC(=O)[C@@]1(Cc2ccccc2)[C@H]2c3cc(C(=O)N4CCCC4)n(C)c3C[C@H]2CN1C(=O)c1ccccc1,1,4%,-3%,-6%,2%,·
Cc1nc(Nc2ccccc2)sc1C,-13,-7%,·,·,16µM*,·
CCOc1c2ccc(C(=O)NCCc3ccc(C)cc3)cc2nn1CC,1,8%,4%,?,?,-113*
O=C(Nc1sc2c(c1C(=O)c1ccccc1)CCCC2)c1cccnc1,-10,-4%,8%,-4%,?,-5
COc1ccc(CCN(C)CCCN2CCc3cc(OC)c(OC)cc3CC2=O)cc1OC,-9,2%,0%[0.00818 µM],-6%,-5%,·
COc1ccc(Oc2ccccc2C=O)cc1,-22,-4%,3%,-18%,?,57
COCC(=O)Nc1ccc(S(=O)(=O)NCCc2ccccc2)cc1,-7,-1%,-2%,-8%,-11%,-107*
Cc1ccc(N(CC(=O)NCC2CCCO2)C(=O)Cn2nnc(-c3cccs3)n2)cc1 (stereo not given),1,-11%,·,·,-3%,·
O=C(CCC(=O)OCC(=O)c1cccc([N+](=O)[O-])c1)NC1CCCCC1,-7,5%,·,·,·,·
COc1ccccc1NC(=S)NC(=O)CCCOc1ccc(Cl)cc1Cl,-3,-5%,?,-18%,11µM*,40
COCCn1c(N)c(N(Cc2ccccc2)C(=O)c2oc3ccccc3c2C)c(=O)[nH]c1=O,6,-2%,·,·,?,·
Cc1ccccc1-n1c(-c2ccncc2)n[nH]c1=S,5,5%,0%,?,16µM*,?
C=C(C)COc1ccc(-c2[nH]ncc2Oc2cccc(OC)c2)c(O)c1,-9,5%,?,-17%,-30%,30
O=C(COc1ccc(F)cc1)NNC(=O)c1cc2ccccc2oc1=O,3,-6%,-1%,-16%,-5%,-88*
CCOC(=O)Cn1c2ccc(F)cc2c2nc(C)sc21,2[21.1 µM],3%,·,·,?,·
COc1ccc(Cl)cc1NC(=O)CN(C)C(C)C(=O)NCC1CCCCC1 (stereo not given),6,7%,-6%,-1%,?,-14
CC(=O)N1N=C(c2ccc(C)cc2)OC1c1cccnc1 (stereo not given),1,-3%,·,·,9%,·
Cn1c(-c2ccc3c(c2)OCO3)cnc1NCc1ccccc1,4,2%,-2%,16µM*,?,-21
O=C(O)CCC(=O)NCCc1cccc(Cl)c1,0,-3%,·,·,?,·
COc1ccccc1/C=C1\CCCC2=C1Nc1nnnn1C2c1ccccc1OC (stereo not given),-9,-6%,-3%,-16%,25µM*,-1
CN(Cc1ccc(OC(F)F)cc1)C(=O)c1ccc2nccnc2c1,-2,-2%,-1%,-10%,7%,?
CCOc1ccc(C(C)NC(=O)C2CCC2)cc1 (stereo not given),20,12%,21%,25µM*,-1%,21

# Screening results (PubChem BioAssay)
